Experimental data published in PubChem BioAssay (NCATS).
Records with an inconclusive call do not appear. A call without a number means that no potency is given here. Active and inactive are the calls of the source. Calls come from the whole dose curve; as a rule, active = well fitted cell-killing curve with a large enough effect; inconclusive = small, poorly fitted or top-dose-only effect; inactive = no such curve, though single readings can be large or run the other way.

Test: qHTS of pediatric cancer cell lines to identify multiple opportunities for drug repurposing: Primary screen for OHS-50 cells (AID 1347103); note: nearly all actives have a fitted effect of over 40% in size
Settings: OHS-50 osteosarcoma viability, CellTiter-Glo luminescence, 48 h; series mostly up to 57.3 µM
Source text: Drug repurposing or repositioning has been offered as a strategy for drug development in oncology programs. This approach has special potential for childhood cancers and other rare or orphan diseases, where the expected return on new drug development has been a disincentive to pharmaceuticals.
In this project we exploit the poly-pharmacology of drugs to discover new indications via phenotypic screening of a panel of 19 well-characterized cell lines derived from solid tumors seen in children and adolescents. The goal is to identify approved drugs with previously unrecognized anticancer properties that has the potential to reveal new mechanisms and biological processes involved in carcinogenesis or drug resistance. We employed a titration-based paradigm (quantitative high-throughput screening or qHTS), where all compounds were tested at multiple concentrations for their effect on cell viability. Concentration-response curves (CRCs) were derived directly from the primary screen, and both potency and efficacy values were used to identify compounds with robust bioactivity profiles. We screened the NIH Chemical Genomics Center (NCGC) Pharmaceutical Collection (NPC) and Mechanism Interrogation Plate (MIPE) small molecule collections of approved and investigational compounds against these cell lines; and measured metabolically active cells after 48 hours of compound treatment as a proxy for cell viability.
Assay Submitter: Nathalia J. Martinez, National Center for Advancing Translational Sciences, National Institutes of Health, Rockville, MD, USA; email: natalia.martinez@nih.gov
[1] Shen, M et al. Quantitative high-throughput phenotypic screening of pediatric cancer cell lines identifies multiple opportunities for drug repurposing. Oncotarget 2017 Dec 19;9(4):4758-4772. PMID 29435139.
The cells were obtained from University of North Carolina (UNC), Pediatric Preclinical Testing Program (PPT), and Coriell Institute (CI).
qHTS cell viability assay:
Cells were assayed in growth media at a density of 500-1,000 cells/well. Five microliters of cells were dispensed into 1,536-well, white, solid-bottom, TC-treated plates (Greiner Bio One) using a multidrop dispenser and incubated at 37 degrees C, 5% CO2, under a humidified atmosphere for 5 hours. Twenty-three nanoliters of compounds and controls (neutral control DMSO or positive control bortezomib at final concentration of 2.3 µM) were subsequently transferred by Kalypsys pintool. For primary screens, the MIPE collection was tested at 11-point dilutions (final concentrations range from 0.78 nM to 46 µM) and the NPC collection at 8-point dilutions (final concentrations range from 0.59 nM to 46 µM). Compounds tested in follow-up screens were assayed at 11-point dilutions. Cells were incubated for 48 hours, followed by addition of 3 µL of CellTiter-Glo (Promega). After a 15 min incubation at room temperature, samples were analyzed for luminescence intensity using a ViewLux High-throughput CCD imager equipped with clear filters.
Potency is the fitted concentration of half-maximal effect.

| SMILES | Potency |
| --- | --- |
| CN(C)[C@@H]1C(=O)C(C(N)=O)=C(O)[C@@]2(O)C(=O)C3=C(O)c4c(O)cccc4[C@@](C)(O)[C@H]3[C@H](O)[C@@H]12 | inactive |
| C[C@]12COC(=O)C[C@@H]1CC[C@@H]1[C@H]2CC[C@@]2(C)[C@H]1CC[C@]2(C)O | inactive |
| O=C(N[C@@H](COc1ccc2[nH]c(=O)[nH]c2c1)c1ccccc1)c1cccn(Cc2ccc(F)c(F)c2)c1=O | 30600 nM (active) |
| CC(C)NCC(O)c1ccc([N+](=O)[O-])cc1 (stereo not given) | inactive |
| CC(C)(C)NC[C@H](O)c1ccc(O)cc1Cl | inactive |
| CCNC(=O)C[C@@H]1N=C(c2ccc(Cl)cc2)c2cc(OC)ccc2-n2c(C)nnc21 | 1530 nM (active) |
| Oc1ccc2c3c1O[C@H]1c4[nH]c5c(c4C[C@@]4(O)[C@@H](C2)N(CC2CC2)CC[C@]314)C[C@@]1(O)[C@H]2Cc3ccc(O)c4c3[C@@]1(CCN2CC1CC1)[C@H]5O4 | inactive |
| O=C1C(I)=CC(=C(c2cc(I)c(O)c(I)c2)c2ccccc2C(=O)O)C=C1I | inactive |
| O=[N+]([O-])c1ccc([As](=O)(O)O)cc1 | inactive |
| CC(=O)O[C@@]12CO[C@H]1C[C@H](O)[C@@]1(C)C(=O)[C@H](O)C3=C(C)[C@@H](O)C[C@@](O)([C@@H](OC(=O)c4ccccc4)[C@@H]21)C3(C)C | 1720 nM (active) |
| Oc1ccc2c3c1O[C@H]1[C@@H](O)C=C[C@H]4[C@@H](C2)NCC[C@@]341 | inactive |
| CO[C@H]1CCC(O[C@H]2C[C@H]([C@]3(C)CC[C@]4(C[C@H](O)[C@@H](C)[C@@H]([C@@H](C)C=C(C)C(=O)[C@H](C)C[C@H](C)C(=O)O)O4)O3)O[C@]3(O[C@@H]([C@H]4O[C@@](O)(CO)[C@H](C)C[C@H]4C)C[C@H]3C)[C@H]2C)O[C@H]1C (stereo not given in full) | 217 nM (active) |
| CCOCCOC(C)=O | inactive |
| c1cc2ccc3cccc4ccc(c1)c2c34 | inactive |
| CC[C@@H](C(N)=O)N1CCCC1=O | inactive |
| O=c1[nH]c2ccccc2n1C1CCN(Cc2ccc(-c3[nH]c4cc5ncnc5cc4nc3-c3ccccc3)cc2)CC1 | 1720 nM (active) |
| CC(C)(C)c1cc(C=C(C#N)C#N)cc(Br)c1O | 30600 nM (active) |
| C[C@]12CC[C@@H]3[C@@H](CCC4=CC(=O)CC[C@@H]43)[C@@H]1CC[C@@H]2OC(=O)CCc1ccccc1 | inactive |
| c1ccc(CCCN2CCN(CCOC(c3ccccc3)c3ccccc3)CC2)cc1 | 21700 nM (active) |
| Cc1cc(O)ccc1Cl | inactive |

| SMILES | Potency |
| --- | --- |
| NC1=NC(=O)N2CC12 (stereo not given) | inactive |
| CC1=C(C(=O)O)N2C(=O)[C@@H](N)[C@H]2SC1 | inactive |
| CC(C)(O)C=CC(=O)[C@](C)(O)[C@H]1[C@H](O)C[C@]2(C)[C@@H]3CC=C4[C@@H](C=C(O)C(=O)C4(C)C)[C@]3(C)C(=O)C[C@@]12C | 137 nM (active) |
| CC(O)=C(C#N)C(=O)Nc1cc(Br)ccc1Br | inactive |
| CC(C)N[C@@H]1CCn2c(=O)[nH]c3cccc(c32)[C@@H]1O | 1370 nM (active) |
| O=S(=O)(F)Cc1ccccc1 | inactive |
| CC(=O)[O][Hg][c]1ccccc1 | 4900 nM (active) |
| CC1=NN=C(c2ccc(N)cc2)c2cc3c(cc2C1)OCO3 | inactive |
| C[C@](O)(COc1ccc(C#N)cc1)C(=O)Nc1ccc(C#N)c(C(F)(F)F)c1 | 27300 nM (active) |
| O=C(O)COc1nc(Cl)c(Cl)cc1Cl | inactive |
| O=C(O)c1cc(Oc2ccc(C(F)(F)F)cc2Cl)ccc1[N+](=O)[O-] | inactive |
| CC(=Cc1csc(C)n1)[C@@H]1C[C@H]2O[C@]2(C)CCC[C@H](C)[C@@H](O)[C@@H](C)C(=O)C(C)(C)[C@@H](O)CC(=O)O1 | 1 nM (active) |
| O=S(=O)(O)C(F)(F)C(F)(F)C(F)(F)C(F)(F)F | inactive |
| c1cc2c(cc1[C@H]1OC[C@H]3[C@H]1CO[C@H]3c1ccc3c(c1)OCO3)OCO2 | inactive |
| COc1ccc2c(c1)CN(C)CC2c1ccc(Cl)c(Cl)c1 (stereo not given) | 21700 nM (active) |
| C#C[C@]1(O)C=C[C@@H]2[C@@H]3CCC4=CC(=O)CC[C@@H]4[C@H]3CC[C@@]21CC | inactive |
| CC(=O)N(C)c1cccc(-c2ccnc3c(C(=O)c4cccs4)cnn23)c1 | inactive |
| CCC(=O)O[C@@H]1C=C2CCC3C(CCC4(C)C3CC[C@@H]4OC(=O)CC)C2CC1 (stereo not given in full) | inactive |
| CC(=Cc1csc(C)n1)[C@@H]1C[C@H]2O[C@@H]2CCC[C@H](C)[C@@H](O)[C@@H](C)C(=O)C(C)(C)[C@@H](O)CC(=O)O1 | 1 nM (active) |
| O=c1[nH]c2ccc(Cl)cc2c(N[C@@H]2CN3CCC2CC3)c1-c1nc2ccccc2[nH]1 | 109 nM (active) |
